# The entries come from a sample that favours the strongest signals as a whole.
# What was measured:
# Test in all cases: glycan array binding signal (z-score within array); higher = stronger binding
# Conditions in all cases: glycan notation: IUPAC condensed, linker removed
# [1] = biological target: Fuc(a1-2)Gal(b1-3)GlcNAc(b1-2)Man(a1-3)[Fuc(a1-2)Gal(b1-3)GlcNAc(b1-2)Man(a1-6)]Man(b1-4)GlcNAc(b1-4)GlcNAc
# Method in brief: (§1)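 Glycan array data came from 3228 arrays in the Consortium for Functional Glycomics database, and only arrays with an available protein sequence were kept. Glycan names were put into IUPAC-condensed notation, and columns mapping to the same glycan were averaged. The binding signal is a within-array Z-score, averaged across arrays of one protein sequence run at different concentrations or buffers and across linkers. A negative Z-score can be read as non-binding.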
# [2] = biological target: Fuc(a1-2)Gal(b1-4)Fuc(a1-3)]GlcNAc(b1-2)Man(a1-3)[Fuc(a1-2)Gal(b1-4)[Fuc(a1-3)]GlcNAc(b1-2)Man(a1-6)]Man(b1-4)GlcNAc(b1-4)GlcNAc
# Method in brief: as §1
# Fuc(a1-2)Gal(b1-4)GlcNAc = biological target: Fuc(a1-2)Gal(b1-4)GlcNAc
# Method in brief: as §1
# [3] = biological target: Fuc(a1-2)Gal(b1-4)GlcNAc(b1-2)Man(a1-3)[Fuc(a1-2)Gal(b1-4)GlcNAc(b1-2)Man(a1-6)]Man(b1-4)GlcNAc(b1-4)[Fuc(a1-6)]GlcNAc
# Method in brief: as §1
# [4] = biological target: Fuc(a1-2)Gal(b1-4)GlcNAc(b1-3)Gal(b1-4)GlcNAc(b1-2)Man(a1-3)[Fuc(a1-2)Gal(b1-4)GlcNAc(b1-3)Gal(b1-4)GlcNAc(b1-2)Man(a1-6)]Man(b1-4)GlcNAc(b1-4)GlcNAc
# Method in brief: as §1
# [5] = biological target: Fuc(a1-2)[Gal(a1-3)]Gal(b1-3)GlcNAc(b1-2)Man(a1-3)[Fuc(a1-2)[Gal(a1-3)]Gal(b1-3)GlcNAc(b1-2)Man(a1-6)]Man(b1-4)GlcNAc(b1-4)GlcNAc
# Method in brief: as §1
# [6] = biological target: Fuc(a1-2)[Gal(a1-3)]Gal(b1-3)GlcNAc(b1-6)GalNAc
# Method in brief: as §1
# [7] = biological target: Fuc(a1-2)[Gal(a1-3)]Gal(b1-4)Glc
# Method in brief: as §1
# [8] = biological target: Fuc(a1-2)[GalNAc(a1-3)]Gal(b1-4)GlcNAc(b1-2)Man(a1-3)[Fuc(a1-2)[GalNAc(a1-3)]Gal(b1-4)GlcNAc(b1-2)Man(a1-6)]Man(b1-4)GlcNAc(b1-4)[Fuc(a1-6)]GlcNAc
# Method in brief: as §1
# [9] = biological target: Fuc(a1-2)[GalNAc(a1-3)]Gal(b1-4)GlcNAc(b1-3)GalNAc
# Method in brief: as §1
# [10] = biological target: Fuc(a1-2)[GalNAc(b1-3)]Gal
# Method in brief: as §1
# [11] = biological target: Fuc(a1-3)[Gal(b1-4)]GlcNAc(b1-2)Man(a1-3)[Fuc(a1-3)[Gal(b1-4)]GlcNAc(b1-2)Man(a1-6)]Man(b1-4)GlcNAc(b1-4)[Fuc(a1-6)]GlcNAc
# Method in brief: as §1
# [12] = biological target: Fuc(a1-3)[Gal3S(b1-4)]Glc
# Method in brief: as §1
# [13] = biological target: Gal(a1-3)Gal(b1-3)GlcNAc(b1-2)Man(a1-3)[Gal(a1-3)Gal(b1-3)GlcNAc(b1-2)Man(a1-6)]Man(b1-4)GlcNAc(b1-4)GlcNAc
# Method in brief: as §1
# [14] = biological target: Gal(a1-4)Gal(b1-3)GlcNAc(b1-2)Man(a1-3)[Gal(a1-4)Gal(b1-3)GlcNAc(b1-2)Man(a1-6)]Man(b1-4)GlcNAc(b1-4)GlcNAc
# Method in brief: as §1
# [15] = biological target: Gal(b1-3)GalNAc(a1-3)[Fuc(a1-2)]Gal(b1-4)GlcNAc
# Method in brief: as §1
# [16] = biological target: Gal(b1-3)GlcNAc(b1-3)Gal(b1-4)GlcNAc(b1-2)Man(a1-3)[Gal(b1-3)GlcNAc(b1-3)Gal(b1-4)GlcNAc(b1-2)Man(a1-6)]Man(b1-4)GlcNAc(b1-4)GlcNAc
# Method in brief: as §1
# [17] = biological target: Gal(b1-3)GlcNAc(b1-3)Gal(b1-4)GlcNAc(b1-6)[Gal(b1-3)GlcNAc(b1-3)]Gal(b1-4)Glc
# Method in brief: as §1
# [18] = biological target: Gal(b1-3)GlcNAc(b1-6)GalNAc
# Method in brief: as §1
# [19] = biological target: Gal(b1-3)[Fuc(a1-4)]GlcNAc
# Method in brief: as §1
# Gal(b1-4)Glc6S = biological target: Gal(b1-4)Glc6S
# Method in brief: as §1
# [20] = biological target: Gal(b1-4)GlcNAc(b1-2)Man(a1-3)Man(b1-4)GlcNAc(b1-4)GlcNAc
# Method in brief: as §1
# [21] = biological target: Gal(b1-4)GlcNAc(b1-3)Gal(b1-4)GlcNAc(b1-2)Man(a1-3)[Gal(b1-4)GlcNAc(b1-3)Gal(b1-4)GlcNAc(b1-2)Man(a1-6)]Man(b1-4)GlcNAc(b1-4)GlcNAc
# Method in brief: as §1
# [22] = biological target: Gal(b1-4)GlcNAc(b1-3)Gal(b1-4)GlcNAc(b1-2)Man(a1-3)[Gal(b1-4)GlcNAc(b1-3)Gal(b1-4)GlcNAc(b1-2)Man(a1-6)]Man(b1-4)GlcNAc(b1-4)[Fuc(a1-6)]GlcNAc
# Method in brief: as §1
# [23] = biological target: Gal(b1-4)GlcNAc(b1-3)Gal(b1-4)GlcNAc(b1-2)[Gal(b1-4)GlcNAc(b1-3)Gal(b1-4)GlcNAc(b1-6)]Man(a1-6)[Gal(b1-4)GlcNAc(b1-3)Gal(b1-4)GlcNAc(b1-2)Man(a1-3)]Man(b1-4)GlcNAc(b1-4)[Fuc(a1-6)]GlcNAc
# Method in brief: as §1
# [24] = biological target: Gal(b1-4)GlcNAc(b1-3)Gal(b1-4)GlcNAc(b1-3)Gal(b1-4)GlcNAc(b1-2)Man(a1-3)[Gal(b1-4)GlcNAc(b1-3)Gal(b1-4)GlcNAc(b1-3)Gal(b1-4)GlcNAc(b1-2)Man(a1-6)]Man(b1-4)GlcNAc(b1-4)GlcNAc
# Method in brief: as §1
# [25] = biological target: Gal(b1-4)GlcNAc(b1-3)Gal(b1-4)GlcNAc(b1-3)Gal(b1-4)GlcNAc(b1-2)[Gal(b1-4)GlcNAc(b1-3)Gal(b1-4)GlcNAc(b1-3)Gal(b1-4)GlcNAc(b1-6)]Man(a1-6)[Gal(b1-4)GlcNAc(b1-3)Gal(b1-4)GlcNAc(b1-3)Gal(b1-4)GlcNAc(b1-2)Man(a1-3)]Man(b1-4)GlcNAc(b1-4)[Fuc(a1-6)]GlcNAc
# Method in brief: as §1
# [26] = biological target: Gal(b1-4)GlcNAc(b1-3)Gal(b1-4)GlcNAc(b1-3)[Gal(b1-4)GlcNAc(b1-3)Gal(b1-4)GlcNAc(b1-6)]GalNAc
# Method in brief: as §1
# [27] = biological target: Gal(b1-4)GlcNAc(b1-3)Gal(b1-4)GlcNAc(b1-6)[Gal(b1-3)]GalNAc
# Method in brief: as §1
# Gal6S(b1-4)GlcNAc6S = biological target: Gal6S(b1-4)GlcNAc6S
# Method in brief: as §1
binder,measurement,setting,value
"InvD YPIII (Yersinia pseudotuberculosis), B1JSC0 (protein) MIKYFSFFKKPEPIVGILPNRQSHHILPTHIRRVAWGTLLLQLFIPLSVSFSPAIAAMKASKADTMVSYSSTEPYVLGSGETVAMVAKKYGITVDELKKINIYRTFSRPFTALTTGDEIDIPRKASPFSVDNNKDNRLSVENTLAGHAVAGATALSNGDVAKSGERMVRSAASNEFNNSAQQWLSQFGTARVQLNINDDFHLDGSAADVLIPLYDNEKSILFTQLGARNKDSRNTVNMGAGVRTFQGNWMYGANTFFDNDLTGKNRRIGVGAEAWTDYLKLSANNYFGITDWHQSRDFIDYNERPANGYDLRAEAYLPSYPQLGGKAMYEKYRGDDVALFGKDNRQKNPHAITAGVNYTPIPLVTIGAEHRAGKGGQNDSNINFQLNYRLGETWQSHIDPSAVAASRTLAGSRYDLVERNNHIVLDYQKQNLVRLSLPDSLAGDPFSQLSVTAQVTATHGLERIDWQSAELMAAGGVLKQTSKNGLEITLPEYQMNRTGGNSYILNAIAYDTQGNASSQASMLITVNAQKINIANSTLVAVPINIEANNSDTSVVTLTLKDDNNIPVTGQDVTFLSPLGTLSAMTDSGNGVYTATLTAGTVSGTTAVSSNINGSALDMTPATVTLNGNSGELSITHSMLVAAPVNIEANGSDTSVVTLTLRDSNNNPVTGQTVTFAGTLGTLGAVTEGSSGVYTATLTAGIMVGTSSITASVNSTALGVTPATVTLNGDSGNLSTTNSTLVAAPVNIEANSSDTSVVTLTLRDNNNNPVTGQTVVFTSTLGTLGNVTEQASGVYTATLTAGTVSGVASLSVSVGGNALGVTPATVTLNGDSGNLSTTNSTLVAAPVNIEANSSDTSVVTLTLRDNNNNPVTGQTVNFAGTLGTLGTVSEGSSGVYTTTLTAGTVAGVASLSVNVGGNALGVTPATVTLNGNSGNLSATNSTLVAAPVNIEANSSDTSVVTLTLRDNNNNPVTGQTVAFTSTLGTLGNVTEQASGVYTATLTAGTVSGVASLSVSVNSNALGVTPATVTLNGDSGNLSTTNSTLVAAPVNIEANSSDTSVVTLTLRDNNNNPVTGQTVAFTSTLGTLGNVTEQASGLYTATLTAGTVSGVASLSVNVGGNALGVTPATVTLNGDSGNLSATNSTLVAAPVNIEANSSDTSVVTLTLRDNNNNPVTGQTVAFTSTLGTLGNVTEQASGLYTATLTAGTVSGVASLSVNVGGTALGVTPATVTLNGDSGNLSTTNSTLVAAPVNIEANSSDTSVVTLTLRDNNNNPVTGQTVAFTSTLGTLGNVTEQASGLYTATLTAGTVSGVASLSVSVNSTALGVTPATVTLNGDSGNLSTTNSTLVAAPVNIEANSSDTSVVTLTLRDNNNNPVTGQTVAFTSTLGTLGNVTEQASGVYTATLTAGTVAGVASLSVNVGGNALGVTPATVTLNGDSGNLSTTNSTLVAAPVNIEANSSDTSVVTLTLRDNNNNPVTGQTVAFTSTLGTLGNVTEQASGVYTATLTAGTVSGVASLSVSVGSSALGVTPATVTLNGDSGNLSTTNSTLVAAPVNIEANNSDTSVVTLTLRDNNNNPVTGQTVAFTSTLGTLGNVTEQASGVYTATLTAGTVSGVASLSVSVNSNALGVTPATVTLNGDSGNLSTTNSTLVAAPVNIEANSSDTSVVTLTLRDNNNNPVTGQTVVFTSTLGTLGNVTEQASGLYTATLTAGTVSGVASLSVSVGGNALGVTGNITLAPGALDAARSILAVNKPSINADDRIGSTITFTAQDAQGNAITGLDIAFMTDLENSQIMTLVDHNDGTYTANINGTQTGIANIAVQSSGATIAGLAATMVTITPGAWNTTQATPVMTVALPITTCQSSSGVYKRYYIGIVTHELYDNYGNEISGILTYNLGAGRYTTVTSQNSSVSGSNGLTRRSNSPVSHFILTSDAYTSQAACYAERIANVNVTITVTAITDDFKTSAVNKVFILGTGSN",glycan array binding signal (z-score),[1],0.001
same,glycan array binding signal (z-score),[2],1.36
same,glycan array binding signal (z-score),Fuc(a1-2)Gal(b1-4)GlcNAc,-0.154
same,glycan array binding signal (z-score),[3],0.037
same,glycan array binding signal (z-score),[4],-0.232
same,glycan array binding signal (z-score),[5],-0.164
same,glycan array binding signal (z-score),[6],0.218
same,glycan array binding signal (z-score),[7],-0.359
same,glycan array binding signal (z-score),[8],0.113
same,glycan array binding signal (z-score),[9],-0.306
same,glycan array binding signal (z-score),[10],0.063
same,glycan array binding signal (z-score),[11],-0.147
same,glycan array binding signal (z-score),[12],-0.259
same,glycan array binding signal (z-score),[13],0.213
same,glycan array binding signal (z-score),[14],0.015
same,glycan array binding signal (z-score),[15],-0.102
same,glycan array binding signal (z-score),[16],-0.358
same,glycan array binding signal (z-score),[17],-0.192
same,glycan array binding signal (z-score),[18],-0.16
same,glycan array binding signal (z-score),[19],-0.119
same,glycan array binding signal (z-score),Gal(b1-4)Glc6S,-0.213
same,glycan array binding signal (z-score),[20],-0.355
same,glycan array binding signal (z-score),[21],10.1
same,glycan array binding signal (z-score),[22],2.01
same,glycan array binding signal (z-score),[23],1.88
same,glycan array binding signal (z-score),[24],1.59
same,glycan array binding signal (z-score),[25],1.62
same,glycan array binding signal (z-score),[26],1.71
same,glycan array binding signal (z-score),[27],1.51
same,glycan array binding signal (z-score),Gal6S(b1-4)GlcNAc6S,-0.131

# Source: the supplement of paper PMC8728848
